Compounds with a hit are over-represented: about 6.9% of the library has one in this group of screens.
Beta apoptosis = beta cell apoptosis inhibition | INS-1E cytokine-induced death, ATP luminescence, 48 h; percent of positive-control rescue, neutral wells zero | protection from apoptosis, % (test concentration not listed) | 0.8% of 300,000 active | AID 435005;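 active = Every replicate reaches about 75%, or at least half do and their mean reaches it too, limit read from the data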;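 note: 0% = cytokine-treated negative control wells and 100% = positive control rescue; higher means more ATP so stronger rescue from cytokine killing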
SKKanGAS inh = inhibitors of SKKanGAS S. pyogenes growth in kanamycin (SK-promoter or general growth effect); BacTiter-Glo, 6 h; inhibition, % at 7.5 µM; 1.3% of 300,000 active; AID 1662;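 active = mean replicate score, as percent of positive control median, at least 50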;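 note: strain carries kanamycin resistance gene driven by streptokinase promoter and grows in 40 µg/ml kanamycin; loss of luminescence reflects streptokinase promoter inhibition or plain growth inhibition; 0% = median of DMSO wells and 100% = positive control at its reference dose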
MPTP block = inhibitors of mitochondrial permeability transition pore. isolated mouse mitochondria, Ca2+ swelling absorbance, 30 min. inhibition, % at 10 µM. 1.4% of 360,000 active. AID 602449;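 active = inhibition of 50% or more, scaled per plate between neutral and stimulator controls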;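 note: 0% = DMSO wells given calcium and 100% = 1 mM EGTA wells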
GRIN3A LBD mod = modulates the human NR3A ligand-binding domain; NR3A LBD differential scanning fluorimetry, Tm shift; 0% = protein alone, 100% = glycine-bound protein; Tm shift relative to glycine control, % at 25 µM; 2.5% of 340,000 active; AID 1259313;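 active = melting temperature shift of at least 10% of the positive control shift, at one fixed dose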
Mdm2 MdmX PPI = human Mdm2/MdmX binding inhibition. O15151+Q00987. SaOS-2 split-luciferase Mdm2/MdmX complementation, luminescence. inhibition, % at 8 µM. 3% of 330,000 active. AID 485346;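 active = inhibition of at least 50% at 8 µM in the primary screen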
Target sequence (O15151 whole entry, looked up): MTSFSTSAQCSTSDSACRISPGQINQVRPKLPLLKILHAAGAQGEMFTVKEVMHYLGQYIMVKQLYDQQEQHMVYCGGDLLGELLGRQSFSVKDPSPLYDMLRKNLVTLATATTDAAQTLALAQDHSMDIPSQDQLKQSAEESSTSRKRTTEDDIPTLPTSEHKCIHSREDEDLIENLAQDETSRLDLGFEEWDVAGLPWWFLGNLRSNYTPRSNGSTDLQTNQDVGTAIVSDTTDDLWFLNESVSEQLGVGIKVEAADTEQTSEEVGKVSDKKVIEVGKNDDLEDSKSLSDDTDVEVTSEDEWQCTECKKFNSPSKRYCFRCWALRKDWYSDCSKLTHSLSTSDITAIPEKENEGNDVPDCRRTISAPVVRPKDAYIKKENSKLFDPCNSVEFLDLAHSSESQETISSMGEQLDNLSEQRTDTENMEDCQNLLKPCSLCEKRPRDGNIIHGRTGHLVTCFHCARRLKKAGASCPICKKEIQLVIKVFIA
Target sequence (Q00987 whole entry, looked up): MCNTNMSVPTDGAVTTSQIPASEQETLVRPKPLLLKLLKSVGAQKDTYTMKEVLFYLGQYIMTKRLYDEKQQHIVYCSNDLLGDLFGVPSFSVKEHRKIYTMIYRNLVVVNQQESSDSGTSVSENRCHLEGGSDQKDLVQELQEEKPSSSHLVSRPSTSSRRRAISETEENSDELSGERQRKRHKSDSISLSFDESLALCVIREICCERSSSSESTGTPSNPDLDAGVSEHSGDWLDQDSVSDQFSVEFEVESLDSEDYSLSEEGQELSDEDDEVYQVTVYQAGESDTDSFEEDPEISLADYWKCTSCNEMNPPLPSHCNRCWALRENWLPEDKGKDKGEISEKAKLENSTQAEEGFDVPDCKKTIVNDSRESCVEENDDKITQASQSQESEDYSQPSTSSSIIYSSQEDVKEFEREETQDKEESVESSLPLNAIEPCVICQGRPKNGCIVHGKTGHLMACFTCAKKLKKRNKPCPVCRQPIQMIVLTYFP
CSC inhib = cancer stem cell inhibition; cancer stem cell-like cells viability, luminescence; inhibition, % at 7.5 µM; 1.1% of 300,000 active; AID 2717; in the data active = inhibition above about 75%; tested in HMLE shEcad cells
* = called active by the depositor; u = inconclusive; x = not tested or not shown.

SMILES | Beta apoptosis | SKKanGAS inh | MPTP block | GRIN3A LBD mod | Mdm2 MdmX PPI | CSC inhib
Cc1ccc(NC(=S)N(Cc2cccs2)Cc2cc3cccc(C)c3[nH]c2=O)cc1 | -1.3 | 10.2 | 1.3 | 15.5* | 14.1 | 51.5
O=C(Nc1cc(Cl)cc(Cl)c1)N[C@@H]1CC[C@@H](CCNS(=O)(=O)c2cccc(F)c2)O[C@@H]1CO | x | x | 5.8 | x | x | x
CCOC(=O)c1c(NC(=O)c2ccc(S(=O)(=O)N3CCOCC3)cc2)sc2c1CCN(C)C2 | -2.9 | 3.0 | -1.0 | -1.2 | 22.4 | 19.7
CCN(CC)c1nc(Nc2ccccc2)nc(Oc2ccc(C(=O)OC)cc2)n1 | 4.7 | 11.2 | 0.0 | 14.2* | 36.7 | 54.9
CCc1cc2c(=O)n(CC(C)C)cnc2s1 | -4.1 | 3.1 | -0.5 | 18.0* | -99.0 | 7.6
CC1=C(C(=O)N2CCOCC2)CC(CC(=O)NCC2CCCCC2)C(=O)N1Cc1ccc(C(C)(C)C)cc1 (configuration not stated) | x | x | -0.3 | x | x | x
O=[N+]([O-])c1cccc(/C=C/c2ccc3cccc(O)c3n2)c1 | 32.5 | 83.5* | 2.1 | 7.2 | -18.4 | 35.9
Clc1ccc2c(c1)c1cc(Cl)ccc1n2CN1CCOCC1 | 3.0 | 32.7 | 1.3 | 10.7* | 14.0 | 61.9
COc1cc(C(=O)Nc2ccccn2)cc(OC)c1OC | -0.3 | -2.4 | -2.1 | 0.1 | 14.5 | -3.9
CN(/N=C\c1ccc(O)c(O)c1)c1nc(-c2ccccc2)cc(-c2ccccc2)n1 | -2.9 | 12.5 | 7.6 | 21.4* | 30.5 | 22.0
Cc1cnc(C(=O)OCC(=O)Nc2ccccc2[N+](=O)[O-])cn1 | 3.5 | x | -1.8 | 11.2* | 9.5 | 1.8
COc1ccc(-c2oc3ccc(-c4ccc(OC)nc4)cc3c2-c2ccc(OC)cc2)cc1 | 9.9 | 4.8 | 1.1 | -2.8 | 16.2 | 25.2
CCSc1nnc(-c2ccc(Cl)cc2Cl)o1 | -0.6 | -8.7 | -0.1 | 15.7* | -71.8 | 2.5
CN1CCN(C(=S)c2ccc(Cl)cc2)CC1 | -4.0 | 2.9 | 1.5 | 10.2* | 10.2 | 15.8
Cc1c(Cl)ccc2c(C(O)CBr)cc(-c3ccccc3)nc12 (configuration not stated) | x | x | 5.4 | 31.8* | x | x
COCC(C)n1c(SCC(=O)N(C)C2CCS(=O)(=O)C2)nc2ccccc2c1=O (configuration not stated) | -4.6 | -2.9 | -1.1 | 1.0 | 6.8 | -3.9
O=C(CSc1nnc2ccccn12)Nc1cccc(S(=O)(=O)N2CCOCC2)c1 | -6.5 | 4.7 | -0.7 | 10.2* | 17.5 | -5.4
CCOc1ccc(C(=O)Nc2ccc3c(c2)OCCO3)cc1OC | 2.6 | -3.1 | -0.8 | -0.3 | -13.9 | 8.9
C/C(=C\c1ccccc1)C(=O)NCCCn1ccnc1 | 5.9 | 2.8 | 1.2 | -1.3 | -1.1 | -7.8
C=CCn1c(O)c(C2=c3ccccc3=NC2=O)c2ccccc21 | 7.3 | 5.6 | -0.7 | -12.5 | 31.5 | 96.4*
Cc1cccc(NC(=O)NNC(=O)c2sccc2-n2cccc2)c1 | -2.4 | 2.9 | -0.2 | 13.4* | 12.5 | -0.7
COCCn1c(=NC(C)=O)sc2cc([N+](=O)[O-])ccc21 | -10.0 | -4.5 | 1.9 | 27.1* | 3.7 | -1.7
COc1ccccc1-c1csc(C(O)(c2ccccc2)C(F)(F)F)n1 (configuration not stated) | x | x | 0.9 | x | x | x
CN(c1ccccc1)S(=O)(=O)c1ccc(Cl)c(C(=O)Nc2ccc(-c3nc4ccccc4[nH]3)cc2)c1 | 4.9 | 27.5 | -1.2 | 18.6* | 28.8 | 44.4
Cc1cc(C)nc(NC(=O)CN2C(=O)c3ccccc3S2(=O)=O)n1 | x | -3.2 | -1.3 | -0.3 | -4.6 | 1.4
SMILES | Beta apoptosis | SKKanGAS inh | MPTP block | GRIN3A LBD mod | Mdm2 MdmX PPI | CSC inhib
O=C(Nc1ccc(S(=O)(=O)N2CCOCC2)cc1)c1ccccc1 | -5.5 | -2.3 | -0.2 | 7.2 | 6.0 | -3.3
Cc1nc2ccccc2c(=O)n1/N=C/c1c(O)ccc2ccccc12 | 84.8* | 25.8 | -0.6 | -5.6 | 30.7 | 1.8
CCOc1ccc(/C=C/C(=O)Nc2ccc(OC)cc2[N+](=O)[O-])cc1 | 2.8 | -0.2 | 4.0 | 28.2* | 41.3 | -5.5
COc1ccc(NC(=S)Nc2cc(-c3ccccc3)[nH]n2)cc1Cl | -0.8 | -4.6 | 2.7 | 33.5* | 8.9 | 48.9
O=C(Nc1ccc(Nc2ccccc2)cc1)c1ccccc1 | 4.0 | -2.7 | x | 13.5* | -55.5 | u
Cc1nn(-c2ccccc2)c(Cl)c1C1C(C#N)=C(N)OC2=C1C(=O)CCC2 (configuration not stated) | -1.6 | 86.9* | 0.6 | -0.6 | -21.8 | -9.2
Cc1ccc(C(C(=O)NC(C)(C)C)N(Cc2ccco2)C(=O)Cn2nnc(-c3cccs3)n2)cc1 (configuration not stated) | 0.5 | 0.6 | 2.0 | 12.5* | 36.0 | -23.3
CCCc1[nH]nc2c1C(c1ccncc1)C(C#N)=C(N)O2 (configuration not stated) | x | x | 2.0 | 13.6* | 10.3 | 6.9
O=C(COC(=O)c1ccc(O)cc1O)NC12CC3CC(CC(C3)C1)C2 | x | x | -1.9 | -8.4 | 5.3 | x
N#C/C(=C\c1ccc(OC(=O)c2cccs2)cc1)c1nc2ccccc2[nH]1 | -0.6 | 12.4 | 0.6 | 6.9 | -13.0 | 13.7
CCOC(=O)C1=C(N)c2ccccc2CC1C1CCCC1 (configuration not stated) | -2.1 | 55.3* | 3.3 | -0.8 | -25.1 | 24.9
O=C(CSc1nc2[nH]ncc2c(=O)[nH]1)Nc1ccc(Cl)cc1 | x | 6.9 | -2.9 | 24.8* | 20.6 | 3.5
Cc1sc2ncnc(N3CCC(C(=O)N(C)CC(=O)Nc4cccc(F)c4)CC3)c2c1C | x | x | 1.8 | x | x | x
Cc1noc(C)c1COC(=O)c1csc2c1CCCC2 | x | x | 0.9 | -0.8 | 21.6 | x
CCC(=O)NC(c1cccs1)c1cc([N+](=O)[O-])c2cccnc2c1O (configuration not stated) | 58.2 | 47.1 | -0.5 | -8.4 | 36.2 | 109.3*
CCOC(=O)C1(C(=O)OCC)C(C(=O)c2ccccc2)C1c1ccccc1 (configuration not stated) | x | x | 0.9 | -3.4 | x | x
Cc1cc(C(=O)CN2C(=O)C3CC=CCC3C2=O)c(C)n1-c1ccccc1 (configuration not stated) | 1.8 | -11.4 | 3.8 | 4.1 | 0.2 | -3.5
Cc1oc(CC(C)C)cc1C(=O)Nc1cccc2ccccc12 | -3.8 | 20.7 | 3.5 | 25.4* | 26.1 | 80.4*
O=C(Cc1csc(NC(=O)Nc2cccc(Cl)c2)n1)NCc1cccnc1 | 1.5 | 89.0* | -2.5 | -7.5 | 17.0 | x
Cc1cc(C(O)c2ncc(-c3cccc4ccccc34)[nH]2)ccc1F (configuration not stated) | x | x | 2.4 | x | x | x
O=C(Nc1cccc([N+](=O)[O-])c1)c1ccc(-c2ccccc2)cc1 | -0.2 | 1.8 | 6.3 | 25.4* | -4.6 | -1.2
COC(=O)[C@]12CCCCC=C1N(Cc1ccc(Cl)cc1Cl)C(=O)[C@H](CC(=O)NCc1ccc(OC)c(OC)c1)C2 | x | x | -1.6 | x | x | x
